Reference: PubChem BioAssay (Tox21)
Records with an inconclusive call do not appear. A call without a number means that no potency is given here. Calls of active or inactive are those of the source. Calls follow the shape of the full dose curve.

Assay: p53 small molecule agonists, cell-based qHTS assay with rat liver microsomes (AID 1963578)
Conditions: HCT-116 p53RE-bla, beta-lactamase ratio, 16 h; series mostly up to 66 µM
Source text: U.S. Tox21 Program National Center for Advancing Translational Sciences [NCATS] Division of Preclinical Innovation [DPI] U.S. Environmental Protection Agency [EPA] National Institutes of Environmental Health Sciences [NIEHS] National Toxicology Program [NTP] U.S. Food and Drug Administration [FDA] Tox21 Assay Overview: p53, a tumor suppressor protein, is activated following cellular insult, including DNA damage and other cellular stresses. The activation of p53 regulates cell fate by inducing DNA repair, cell cycle arrest, apoptosis, or cellular senescence. The activation of p53, therefore, is a good indicator of DNA damage and other cellular stresses. […] The activation of the reporter gene under culture conditions can be detected by fluorescence intensity. This cell line was used to screen the Tox21 10K compound library in the condition of presence of rat liver microsomes and to identify agonists that activate the p53 signaling pathway after in vitro metabolic activation (Ooka et al., Archive of Toxicology 96:1975-1987, 2022).
Tox21 Assay Protocol Summary: The p53RE-bla cells were dispensed at 4,000cells/3ul/well in 1536-well black-clear bottom plates. After the assay plates were incubated at 37 C, 5% CO2 incubator for 5 hours, 23 nL of compounds dissolved in DMSO, positive controls or DMSO only was transferred to the assay plate. Following compound addition, 3 uL of rat liver microsomes (Molecular Toxicology, Boone, NC) at final concentration of 0.5 mg/mL and 1uL of Beta-Nicotinamide adenine dinucleotide 2-phosphate (NADPH) at final concentration of 0.5 mg/mL were transferred to the assay plate. The plates were incubated at 37 C for 16 hours. 1 uL of LiveBLAzer detection mixture was added to each well and the plates were incubated at room temperature in the dark for 2 h.
Potency is read from the fitted curve at half-maximal effect.

**Q.** Which Potency does the source give for `CCBr` here?
**A.** The Potency was “inactive”.

**Q.** With `C[N+](C)(C)C` as the molecule, how does the Potency read?
**A.** The Potency was “inactive”.

**Q.** With `BrCc1ccc(Br)cc1` as the molecule, how does the Potency read?
**A.** The Potency was “inactive”.

**Q.** For `CCC(=O)OC1(c2ccccc2)CCN(C)CC1`, which Potency is on record?
**A.** The Potency was “inactive”.

**Q.** With `O=C(O)C(F)(F)C(F)(F)C(F)(F)C(F)(F)C(F)(F)C(F)(F)C(F)(F)C(F)(F)C(F)(F)C(F)(F)F` as the molecule, how does the Potency read?
**A.** Its Potency is “inactive”.

**Q.** Which Potency does the source give for `Nc1c(Cl)c(Cl)nc(C(=O)O)c1Cl` here?
**A.** The Potency was “inactive”.

**Q.** With `COc1c(C(C)(C)C)cc([N+](=O)[O-])c(C)c1[N+](=O)[O-]` as the molecule, how does the Potency read?
**A.** Its Potency is “inactive”.

**Q.** With `O=[N+]([O-])c1ccc([As](=O)(O)O)cc1` as the molecule, how does the Potency read?
**A.** Its Potency is “inactive”.

**Q.** With `COC(=O)C(Cl)C(=O)OC` as the molecule, how does the Potency read?
**A.** Its Potency is “inactive”.

**Q.** For `C=CC(=O)OCC(CC)CCCC` (stereo not given), which Potency is on record?
**A.** The Potency was “inactive”.

**Q.** With `Nc1nc(=S)[nH][nH]1` as the molecule, how does the Potency read?
**A.** Its Potency is “inactive”.

**Q.** With `CCCCC1C(=O)NC(=O)N(C2CCCCC2)C1=O` (stereo not given) as the molecule, how does the Potency read?
**A.** Its Potency is “inactive”.

**Q.** For `CCCOC(=O)c1ccccc1C(=O)OCCC`, which Potency is on record?
**A.** Its Potency is “inactive”.

**Q.** Which Potency does the source give for `O=[N+]([O-])c1ccc(CBr)cc1` here?
**A.** The Potency was “inactive”.

**Q.** With `CNC(=S)S` as the molecule, how does the Potency read?
**A.** Its Potency is “inactive”.

**Q.** With `Nc1ccc2ccccc2c1` as the molecule, how does the Potency read?
**A.** Its Potency is “inactive”.

**Q.** With `CNC(=O)Oc1cccc2ccccc12` as the molecule, how does the Potency read?
**A.** Its Potency is 32.4 µM (active).

**Q.** For `C=CC(=O)OCCO`, which Potency is on record?
**A.** Its Potency is “inactive”.

**Q.** For `O=P(OCC(Br)CBr)(OCC(Br)CBr)OCC(Br)CBr` (stereo not given), which Potency is on record?
**A.** Its Potency is “inactive”.

**Q.** With `C#CCOC(C(=O)OCCN(C)C)(c1ccccc1)c1ccccc1` as the molecule, how does the Potency read?
**A.** The Potency was “inactive”.

**Q.** Which Potency does the source give for `CCCC1COC(Cn2cncn2)(c2ccc(Cl)cc2Cl)O1` (stereo not given) here?
**A.** The Potency was “inactive”.

**Q.** With `c1ccc2c(c1)oc1ccccc12` as the molecule, how does the Potency read?
**A.** Its Potency is “inactive”.

**Q.** For `[O]=[Cr](=[O])([OH])[O][Cr](=[O])(=[O])[OH]`, which Potency is on record?
**A.** Its Potency is “inactive”.

**Q.** With `CCCCCCCCCCCCCC[P+](CCCCCC)(CCCCCC)CCCCCC` as the molecule, how does the Potency read?
**A.** Its Potency is “inactive”.

**Q.** For `O=P(O)(O)CCCl`, which Potency is on record?
**A.** Its Potency is “inactive”.

**Q.** Which Potency does the source give for `C[C@]12CC[C@H]3[C@@H](CCC4=CC(=O)CC[C@@H]43)[C@@H]1CC[C@@H]2O` here?
**A.** The Potency was “inactive”.

**Q.** Which Potency does the source give for `CNC(=O)Oc1c(C(C)(C)C)cc(C)cc1C(C)(C)C` here?
**A.** The Potency was “inactive”.

**Q.** For `C[C@]12CCC(=O)C[C@@H]1CC[C@@H]1[C@@H]2CC[C@]2(C)[C@@H](O)CC[C@@H]12`, which Potency is on record?
**A.** Its Potency is “inactive”.

**Q.** For `CC1=C(C(=O)Nc2ccccc2)SCCO1`, which Potency is on record?
**A.** Its Potency is “inactive”.

**Q.** Which Potency does the source give for `CNC(C)(C)Cc1ccccc1` here?
**A.** The Potency was “inactive”.

**Q.** For `CCN(CC)CCN1C(=O)CN=C(c2ccccc2F)c2cc(Cl)ccc21`, which Potency is on record?
**A.** Its Potency is “inactive”.

**Q.** For `ClC1C(Cl)C(Cl)C(Cl)C(Cl)C1Cl` (stereo not given), which Potency is on record?
**A.** The Potency was “inactive”.

**Q.** With `OCC(O)CO` as the molecule, how does the Potency read?
**A.** Its Potency is “inactive”.

**Q.** With `C[C@]12CCC(=O)C=C1CC[C@@H]1[C@@H]2CC[C@]2(C)C(=O)CC[C@@H]12` as the molecule, how does the Potency read?
**A.** The Potency was “inactive”.

**Q.** Which Potency does the source give for `Cl/C=C\C[N+]12CN3CN(CN(C3)C1)C2` here?
**A.** The Potency was “inactive”.

**Q.** For `O=P(O)(Oc1ccccc1)Oc1ccccc1`, which Potency is on record?
**A.** Its Potency is “inactive”.

**Q.** With `Nc1c(Oc2ccccc2)cc(O)c2c1C(=O)c1ccccc1C2=O` as the molecule, how does the Potency read?
**A.** The Potency was “inactive”.

**Q.** For `C=CCc1ccccc1O`, which Potency is on record?
**A.** Its Potency is “inactive”.

**Q.** For `CC(C)NC(C)C`, which Potency is on record?
**A.** Its Potency is “inactive”.

**Q.** With `ClC1=C(Cl)C2(Cl)C3C(Cl)C=CC3C1(Cl)C2(Cl)Cl` (stereo not given) as the molecule, how does the Potency read?
**A.** The Potency was “inactive”.
